FBPA Giardia inh = inhibitors of Giardia lamblia fructose-1,6-bisphosphate aldolase | purified Giardia FBPA | 290,000 compounds, 0.71% hits | AID 2451 | Potency, µM (top dose mostly 59.6 µM), actives largely listed as inhibitors; further: nearly all actives have a fitted effect of over 55% in size
Target sequence (A8B2U2 whole entry, looked up): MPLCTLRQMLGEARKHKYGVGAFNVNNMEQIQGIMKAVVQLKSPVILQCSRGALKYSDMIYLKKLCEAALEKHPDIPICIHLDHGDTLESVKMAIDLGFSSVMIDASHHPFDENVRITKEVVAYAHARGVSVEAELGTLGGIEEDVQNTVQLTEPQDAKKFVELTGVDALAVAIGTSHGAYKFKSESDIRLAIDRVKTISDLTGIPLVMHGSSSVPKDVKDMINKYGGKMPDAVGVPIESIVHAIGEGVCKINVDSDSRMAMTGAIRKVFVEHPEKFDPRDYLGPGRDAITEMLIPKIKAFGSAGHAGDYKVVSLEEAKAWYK
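Giardia FBPA (40 nM reagent) was preincubated 10 min at RT with compound (up to 57.5 uM final), then substrate plus GAPDH/TPI/NAD/arsenate coupling system with diaphorase/resazurin was added; resorufin fluorescence (525/598 nm) was read after 20 min.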
FMDV antiviral = antivirals against foot and mouth disease virus; FMDV antiviral cell-based qHTS; Potency, µM (top dose mostly 57.9 µM), most hits filed as inhibitors; 410,000 compounds, 1.2% hits; calls by dose curve; tested in HEK293T cells; further: read-out not given here; nearly all actives have a fitted effect of over 45% in size
HCMV inh = blocks human cytomegalovirus replication; HFF cells, HCMV-luciferase reporter, 72 h; stronger effect = lower value; activity change, negative = inhibition, % at 57.5 µM; 410,000 compounds, 4.5% hits; AID 1259415; in the data active means activity change below about -60%; inconclusive means no clear call, values can overlap the other calls; inactive means above about -39%
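Human foreskin fibroblasts infected with luciferase-reporter HCMV at MOI 1 PFU/cell, compounds at two doses. Luciferase measured 72 h post infection; normalized to buffer-only basal and Salinomycin (10uM) controls.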
Sm TGR block = S. mansoni TGR enzyme inhibition; Q962Y6; purified TGR, DTNB reduction, TNB absorbance 405 nm; Potency, µM (doses to about 114 µM), usual class: inhibitors; 360,000 compounds, 3% hits; AID 485364; further: nearly all actives have a fitted effect of over 60% in size
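TGR 20 nM + NADPH 100 uM (dispensed conc.), cpd preinc 15 min RT; start with NADPH (500 uM addition) then DTNB (15 mM addition). Kinetic TNB absorbance, 405 nm filter. Four-parameter Hill fit across titration.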
RE007 growth inh = less growth of the S. pombe RE007 Vpr strain; AID 651644; Potency, µM (top dose mostly 92.2 µM), most hits filed as inhibitors; 360,000 compounds, 0.21% hits; S. pombe RE007 Vpr strain, BacTiter-Glo ATP luminescence, 24 h; active means well fitted falling curve with a large enough effect; inconclusive means small, poorly fitted or top-dose-only effect; inactive means no such curve, though single readings can be large or run the other way; further: nearly all actives have a fitted effect of over 50% in size
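Fission yeast strain RE007, carrying one chromosomally integrated HIV-1 vpr copy, was seeded at OD 0.01 in PMG+AL medium with 23 nL pinned compound. After 24 h at 30 °C and 99% humidity, viability was read by BacTiter-Glo luminescence.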
TbPYK inhibitor = blocks Trypanosoma brucei pyruvate kinase; Potency, µM (top dose mostly 76.8 µM), actives largely listed as inhibitors; 410,000 compounds, 0.12% hits; TbPYK enzyme, Kinase-Glo Plus ATP luminescence, 45 min; Q57TT1; further: nearly all actives have a fitted effect of over 50% in size
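Readout: single end-point luminescence (Kinase-Glo Plus, 10 min). Reaction conditions were TbPYK/substrate plus 130 uM ADP, 45 min at RT, pH 7.2 TEA buffer. No-enzyme wells served as controls, and data were normalized before concentration-response fitting.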
Each line names hits and unclear results; the compound was inactive in the other large screens. Sampled rows, rich in hits. Any-hit rate of the full collection: about 7.7%. Unless noted, the call rests on the fitted dose curve; in most records, active means well fitted curve in the direction sought with a large enough effect; inconclusive means small, poorly fitted or top-dose-only effect, or another doubt; inactive means no such curve, though single readings can be large; an effect the other way counts as inactive or inconclusive.

O=C(CN1C(=O)COc2ccc(S(=O)(=O)N3CCCC3)cc21)N1CCN(c2cccc(C(F)(F)F)c2)CC1	FMDV antiviral inconclusive (no result: FBPA Giardia inh, RE007 growth inh)
Cc1ccc(S(=O)(=O)Cc2ccc(C(=O)N3CCC(C)CC3)cc2)cc1	none (no result: FBPA Giardia inh)
c1ccc2c(c1)CCN(c1ncnc3c1[nH]c1ccccc13)C2	FMDV antiviral 11.2µM, HCMV inh -66.2
Clc1nnc(N2CCCCC2)c2ccccc12	HCMV inh -91
COc1ccc(Nc2ncnc3sc(-c4ccccc4)cc23)cc1OC	HCMV inh -61.6
COc1ccccc1CNC(=O)C1CCN(S(=O)(=O)c2c(C)noc2/C=C/c2cccs2)CC1	HCMV inh inconclusive (no result: FBPA Giardia inh, RE007 growth inh)
Cc1ccc(-n2nc(C)c(C(=O)NCCCN3CCN(c4ccc(F)cc4)CC3)c2-n2cccc2)cc1	HCMV inh -70 (no result: FBPA Giardia inh, RE007 growth inh)
COc1ccc(-n2cc(C(=O)OCc3ccc(Cl)cc3)c3ccccc3c2=O)cc1	none (no result: FBPA Giardia inh, RE007 growth inh)
Cc1ccc(C2CC(=O)C=C(NCC(C)C)C2)cc1 (stereo unspecified)	HCMV inh -81
O=C(CCSCCc1ccccn1)Nc1ccc(Cl)cc1	none (no result: FBPA Giardia inh, RE007 growth inh)
CN(C)c1ccc(-c2nc3ccccn3c2/N=C/c2ccc(Br)cc2)cc1	FMDV antiviral 13µM, HCMV inh inconclusive, RE007 growth inh inconclusive
Cc1ccc(NC(=O)COC(=O)c2cccc3c(=O)c(C)c(-c4ccccc4)oc23)cc1	none
COc1cccc(CNC(=O)CCn2nc(C)c3c(C)n(-c4ccccc4)nc3c2=O)c1	none (no result: FBPA Giardia inh, RE007 growth inh)
O=C(Nc1nc(-c2cccs2)cs1)c1cccc(S(=O)(=O)N2CCCCCC2)c1	none
COc1ccc(-c2nc3oc4cc(OC)ccc4c(=O)c3c(=O)n2Cc2ccco2)cc1	Sm TGR block 20µM
CCn1nnc(NC(=S)NC(=O)c2ccc(-c3cccc(Cl)c3)o2)n1	FBPA Giardia inh inconclusive, Sm TGR block 12.6µM
Cc1ccc(-c2nnc(N3CCN(S(C)(=O)=O)CC3)c3ccccc23)cc1	FMDV antiviral inconclusive
Cc1nnc(Sc2cc(NCCO)c([N+](=O)[O-])c3nonc23)s1	FBPA Giardia inh inconclusive, FMDV antiviral inconclusive, Sm TGR block inconclusive
CC(C)(C)c1ccc(S(=O)(=O)N2CCC(c3ccncc3)CC2)cc1	FMDV antiviral inconclusive, HCMV inh -83 (no result: FBPA Giardia inh, RE007 growth inh)

Screening results as filed in PubChem.
